Laboratory results taken from PubChem BioAssay (NCI).
About 83,000 compounds went through this panel and 20% of them were active in at least one assay; those are over-represented in the sample as a whole.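 48-hour exposure, single concentration, 96-well plates; percent growth endpoint where 0 means no net growth. Active: below 10.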 Values without a mark were called inactive. The source made the active and inactive calls.

Legend:
Experiment in all cases: NCI-60 one-dose screen, 48 h (100 = growth as untreated, 0 = no growth, -100 = all killed)
Details in all cases: 10 µM unless noted
DU-145 prostate = tested on: DU-145 prostate
K-562 leukemia = tested on: K-562 leukemia
MALME-3M melanoma = tested on: MALME-3M melanoma
MDA-MB-231 breast = tested on: MDA-MB-231 breast
RXF 393 renal = tested on: RXF 393 renal
SF-268 CNS = tested on: SF-268 CNS
SF-295 CNS = tested on: SF-295 CNS
SF-539 CNS = tested on: SF-539 CNS
UACC-257 melanoma = tested on: UACC-257 melanoma
M14 melanoma = tested on: M14 melanoma

Compound | growth (DU-145 prostate) | growth (K-562 leukemia) | growth (MALME-3M melanoma) | growth (MDA-MB-231 breast) | growth (RXF 393 renal) | growth (SF-268 CNS) | growth (SF-295 CNS) | growth (SF-539 CNS) | growth (UACC-257 melanoma) | growth (M14 melanoma)
NS(=O)(=O)c1ccc(C(=O)NN2C(=O)c3c(Br)c(Br)c(Br)c(Br)c3C2=O)cc1 | 103% | 102% | 98.7% | 101% | 110% | 95.5% | 98.2% | 96.9% | 100% | 98.9%
CCN1CCN(c2cc(C)nc(N(CCNc3ccnc4cc(Cl)ccc34)Cc3ccc4c(c3)OCO4)n2)CC1 | 26.5% | -48.4% (active) | -65.8% (active) | -42.4% (active) | -82.5% (active) | 7.14% (active) | -63.5% (active) | -71.2% (active) | -59.9% (active) | -66.5% (active)
CSC(SC)=C(C#N)c1nc2ccccc2s1 | 87.2% | 47.4% | 67.9% | 52.9% | 95.8% | 55.1% | 88.2% | 60.2% | 54% | 48.1%
C=C(C)[C@@H]1CC[C@]2(C(=O)N3CCN(C)CC3)CC[C@]3(C)[C@H](CC[C@@H]4[C@@]5(C)CC[C@H](OC(=O)c6ccccc6C(=O)O)C(C)(C)[C@@H]5CC[C@]43C)[C@@H]12 | 104% | 102% | 97.4% | 96.9% | 111% | 92.8% | 104% | 97.6% | 107% | 99.3%
Cc1c(Cl)cccc1C(=O)Nc1nc2c(s1)CN(C(=O)c1ccc(C(F)(F)F)cc1)CC2 | 15.7% | 10.3% | 44.6% | 34.4% | 21.9% | 38.4% | 25.1% | -24.5% (active) | 63.7% | 10.2%
O=c1nc(-c2ccccc2)c2cc(-c3ccc(C(F)(F)F)nc3)ccc2[nH]1 | 103% | 103% | 111% | 91.9% | 105% | 98.1% | 103% | 93.2% | 109% | 98.6%
Cc1ccc2c(=O)cc(C(=O)Nc3sc4c(c3C(=O)NCc3cccnc3)CCCC4)oc2c1C | 103% | 96.4% | 99.9% | 96.9% | 116% | 93.2% | 102% | 98.1% | 104% | 104%
COc1ccc(C2=NN(C(C)=O)C(c3cn(-c4ccccc4)nc3-c3ccc(Cl)cc3)C2)cc1 (stereo not given) | 17.4% | 13.1% | 52% | 17.2% | -10.5% (active) | 27.2% | 42.4% | 15.8% | 66.4% | 17.2%
C=CC(=O)Nc1ccc(Nc2nccc(-c3ccc(N4CCCC4)c(C#N)c3)n2)cc1 | 36.8% | 16.6% | -41.8% (active) | 60.9% | -54.5% (active) | 43.9% | -36.9% (active) | 51.1% | 39.4% | 3.42% (active)
O=C(CSc1nc(-c2ccccc2)cc(=O)[nH]1)Nc1nc(-c2ccccc2)cs1 | 97.8% | 87.7% | 110% | 116% | 87.4% | 93.8% | 76.4% | 113% | 94.6% | 117%
COc1ccc(Cn2cc3c(c2-c2ccccc2)CCc2cnoc2-3)cc1 | -4.72% (active) | 13.7% | 70.2% | 10.4% | 24.8% | 16% | 23.2% | -12.8% (active) | 78.8% | 16.8%
Cn1cc(-c2csc(-c3cn(CCCN4CCOCC4)c4ccccc34)n2)c2cccnc21 | 97.9% | 26.2% | 108% | 76.5% | 65.7% | 91.7% | 79.5% | 89.4% | 89.3% | 83.6%
C=C(C)[C@@H]1CC[C@]2(C(N)=O)CC[C@]3(C)[C@H](CC[C@@H]4[C@@]5(C)CC[C@H](OCCC#N)C(C)(C)[C@@H]5CC[C@]43C)[C@@H]12 | 94.7% | 74.3% | 101% | 73.2% | 86.8% | 74.1% | 79.5% | 91.6% | 101% | 90.2%
O=C1/C(=C/c2ccccn2)NC(=S)N1c1ccccc1Cl | 54.1% | 39.7% | 67.7% | 36.4% | -7.86% (active) | 83.5% | 55.9% | 67.3% | 74.5% | 42.3%
CCCn1cnc2c(c1=N)C(c1ccc(F)cc1)c1sc3c(F)cccc3c1O2 (stereo not given) | 76.6% | 16.9% | 54.1% | 63.3% | 52.2% | 49.6% | 27.7% | 32.6% | 73.4% | 39.3%
Cc1nc2c(=O)nc3s/c(=C\c4ccco4)c(=O)n3c2nc1C | 103% | 102% | 82.1% | 93.8% | 112% | 100% | 91.2% | 90.3% | 96.1% | 93.7%
c1ccc(CCNc2c3ccccc3nc3ccccc23)cc1 | 37.9% | 25% | 57.1% | 43.3% | 35.3% | 66.5% | 34.9% | 28.1% | 55.2% | 42.7%
Cc1ccc(/C=C/C(=O)c2ccc(-n3cc(CN4CCN(c5cc6c(cc5F)c(=O)c(C(=O)O)cn6C5CC5)CC4)nn3)cc2)cc1 | 96.3% | 86% | 96% | 75.5% | 70.9% | 71.5% | 86.9% | 73.6% | 101% | 87.4%
CCN1CCN(CC(=O)Nc2nc3ccc(NCc4ccc(F)cc4)cc3s2)CC1 | 95.1% | 58.8% | 90.7% | 91% | 94.8% | 94.3% | 99% | 74.1% | 108% | 91.4%
CO[C@H]1CC(=O)n2c3ccccc3c3c4c(c5c6ccccc6n1c5c32)C(=O)NC4=O | 42.3% | 76.3% | 50.2% | 71.4% | 62.4% | 68.9% | 11.3% | 57% | 73.5% | 62.2%
O=C1/C=C/[C@@H](O)[C@@H]2C[C@@H](O)C[C@H]2/C=C/CCC[C@H](CCO)O1 | 16.6% | 17.7% | -11.4% (active) | -83.1% (active) | -7.43% (active) | 12.4% | 12.1% | 31.7% | 27% | 12.3%
CCCCNC(=O)Oc1ccc(/C(=C(/C)Cc2ccc(OC)cc2)c2ccc(OCCN3CCCCC3)cc2)cc1 | 92.1% | -14.1% (active) | 79.1% | 87.6% | 71.5% | 81.2% | 86.8% | 80.4% | 99.2% | 31%
CN1C(=O)/C(=C2\SC(=Nc3ccccc3)N(Nc3ccccc3)C2=O)c2ccccc21 | 109% | 99.5% | 110% | 91.4% | 109% | 95.4% | 105% | 94.9% | 106% | 101%
N#C/C(=C\c1ccc([N+](=O)[O-])cc1)n1nnc2cc(F)c(F)cc21 | 14.6% | 5.08% (active) | 33.1% | 8.32% (active) | -64.7% (active) | 31% | 98.1% | -33.7% (active) | 77.4% | 28.4%
C=C1CC[C@@H]2C(C)(C)[C@@H](O)CC[C@@]2(C)[C@@H]1COc1ccc2ccc(=O)oc2c1 | 91.8% | 53.3% | 89% | 89.4% | 88.5% | 78% | 62.5% | 86.1% | 77.3% | 80.4%
CCCCNc1cc(-c2cn[nH]c2-c2cc(C)cc(OC)c2)nc(-c2cccnc2)n1 | 93.6% | 80.1% | 100% | 69.8% | 71.9% | 98.4% | 91.5% | 81.7% | 110% | 98.7%
